NPYLR7 agonist = mosquito NPYLR7 agonism; 270,000 compounds, 0.15% hits; activation, % at 10 µM; AID 1259423; HEK293T NPYLR7/Galpha15, GCaMP6s calcium fluorescence; in the data active = activation above about 40%;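 also: 0% = vehicle and 100% = reference agonist at the receptor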
mcGAS lum = blocks mouse cGAS activity; Q8C6L5; recombinant cGAS, Kinase-Glo ATP depletion luminescence; inhibition, % at 12.5 µM; 160,000 compounds, 0.15% hits; AID 1259399;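 also: 0% = negative control wells and 100% = reference inhibitor with no enzyme activity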
Target sequence (Q8C6L5 whole entry, looked up): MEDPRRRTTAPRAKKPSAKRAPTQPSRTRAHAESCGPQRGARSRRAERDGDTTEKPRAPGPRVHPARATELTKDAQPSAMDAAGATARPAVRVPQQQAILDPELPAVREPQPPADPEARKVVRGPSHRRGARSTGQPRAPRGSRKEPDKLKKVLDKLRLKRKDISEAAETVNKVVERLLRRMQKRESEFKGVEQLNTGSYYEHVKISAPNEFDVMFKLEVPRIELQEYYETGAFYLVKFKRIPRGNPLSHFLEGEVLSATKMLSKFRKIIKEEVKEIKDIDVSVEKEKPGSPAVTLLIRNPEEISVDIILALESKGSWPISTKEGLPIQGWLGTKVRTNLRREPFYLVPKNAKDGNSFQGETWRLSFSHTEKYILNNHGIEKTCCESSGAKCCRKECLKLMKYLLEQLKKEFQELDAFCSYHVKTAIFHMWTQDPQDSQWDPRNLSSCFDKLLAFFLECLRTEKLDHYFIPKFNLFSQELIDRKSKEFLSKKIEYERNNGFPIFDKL
hcGAS inh = inhibitors of human cGAS | recombinant h-cGAS, ATP depletion, Kinase-Glo luminescence | inhibition, % at 12.5 µM | 290,000 compounds, 0.081% hits;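 also: 0% = vehicle reaction and 100% = reaction without DNA for no activity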
* hit, by the source's call; . = no result given; ! = a repeat was not active. Sampled rows, rich in hits. Any-hit rate of the full collection: about 0.28%. Rule as the data show it, unless noted: active = inhibition above about 40%; inactive = the rest.

SMILES | NPYLR7 agonist | mcGAS lum | hcGAS inh
CC(C)c1ccc(/C=C2\Oc3c(ccc4c3CN(C3CCS(=O)(=O)C3)CO4)C2=O)cc1 (stereo unspecified) | 43 | -7 | -7
CC1CC2(C)Oc3ccccc3C3OCC1(CO)C(C)C32 (stereo unspecified) | 43* | -6 | 0
O=C1/C(=C/c2cc3ccccc3o2)Oc2c1ccc(O)c2CN1CCN(CCO)CC1 | 108* | 5 | 5
CC(=O)Nc1sc2c(c1-c1nc3ccccc3s1)CCN(C(C)=O)C2 | 3 | . | 7
COc1cccc(CN2CC(C(=O)N(C)Cc3nc4ccc(F)cc4[nH]3)CCC2=O)c1 (stereo unspecified) | 0 | . | -8
Cn1c(/C(C#N)=C/c2ccc(N3CCOCC3)o2)nc2ccccc21 | 126* | . | -18
COCCNC(=O)N1CCc2nc(N3CCN(C)CC3)sc2C1 | . | -2 | 58*
CCOC(=O)c1c(NC(=O)c2c(F)c(F)c(F)c(F)c2F)sc2c1CCN(c1ccc(Cl)nc1)C2 | . | -4 | -4
CCCOc1ccc(C=O)c(O)c1 | 1 | . | 2
CCOCCOc1nc(-c2ccccc2C)n(-c2ccc(NC(=O)CCCCl)cc2)n1 | -1 | 0 | 2
Cc1nc2nc(-c3cccc(Cl)c3)cc(C(=O)O)c2[nH]1 | -2 | -2 | -5
Clc1c(-c2nnco2)sc2ccccc12 | -2 | . | 1
COc1ccc(C2c3sc(=O)[nH]c3SC3C(=O)NC(=O)C32)cc1 (stereo unspecified) | 6 | . | -9
CN(C)c1nc(Nc2ccc(Cl)cc2)c2cnn(C)c2n1 | 2 | . | -6
COc1ccc(C)cc1-n1c(Cn2ccnc2)nnc1SCC(=O)O | 13 | . | -4
O=C(/C=C/c1cccc([N+](=O)[O-])c1)n1cnc2ccccc21 | 4 | 42* | -2
O=c1oc2c(CN3CCN(CCO)CC3)c(O)ccc2cc1-c1ccc(Cl)cc1 | 7 | -7 | -8
CN(C)/C=C1\C(=O)N(c2c(Cl)cccc2Cl)c2cc(C=C(C#N)C#N)ccc21 | 125* | . | -38
CN1C(=O)C(=Cc2ccc(O)cc2)SC1=S | 18 | . | 4
CCCN(Cc1ccsc1)CC(O)COc1ccccc1 (stereo unspecified) | 27 | 41* | -4
O=S(=O)(O)c1cc(N=C=S)ccc1/C=C/c1ccc(N=C=S)cc1S(=O)(=O)O | 3 | . | 86*
O=[N+]([O-])c1cccc(C=Nn2cnc3ccccc32)c1 | -4 | -2 | 1
O=C(NCc1cccc(C(F)(F)F)c1)c1csc(CSc2nnc(Cc3ccccc3)n2-c2ccccc2)n1 | -2 | -5 | -3
O=C(c1snc2c(=O)n(Cc3ccccc3)c(=O)[nH]c12)N1CCSCC1 | 65* | . | -2
CCS(=O)(=O)c1ccccc1NC(=O)C(C)c1ccc(OC)cc1 (stereo unspecified) | -6 | . | -10
SMILES | NPYLR7 agonist | mcGAS lum | hcGAS inh
Cc1cccc(-n2c(Cc3ccccc3)nnc2SCc2ccc(C(=O)O)cc2)c1 | -1 | -6 | -3
CCOc1ccc(C(=O)N(C(=O)c2ccc(OCC)cc2)c2ncccc2C)cc1 | -1 | . | -4
CCn1cc(C(=O)O)c(=O)c2cnc(N3CCNCC3)nc21 | 70*! | -7 | -4
O=C1SC(Nc2ccc(I)cc2)C(=O)N1c1ccccc1 (stereo unspecified) | 63* | -2 | -3
Cc1ccccc1Cn1c(CCNC(=O)c2ccco2)nc2ccccc21 | -3 | -8 | -5
O=S(=O)(c1ccccc1OC(F)(F)F)N(CC1CCOC1)C1CC1 (stereo unspecified) | 11 | . | -13
CCc1nc(CN(Cc2ccc(F)cc2)CC2CCCO2)c(C)[nH]1 (stereo unspecified) | 1 | -11 | -4
COc1ccccc1OCC(=O)N1CCCC(Nc2cccc(F)c2)C1 (stereo unspecified) | -5 | . | 3
Cc1ccc(Cl)c2sc(N(CCCN3CCOCC3)C(=O)c3ccc(C#N)cc3)nc12 | 0 | -5 | -3
COc1ccccc1Cn1cnc2c([nH]c3ccc(C)cc32)c1=O | -4 | -7 | -8
COc1ccc(C)cc1-n1c(SCC(=O)O)nnc1-c1cc(C)nn1C | 8 | -9 | 44*
COc1ccc(C(C)NS(=O)(=O)c2ccc(Cl)cc2C(F)(F)F)cc1F (stereo unspecified) | 107* | . | 2
COc1ccccc1-c1cc(CC(C)C)nc(C#N)c1N | -4 | . | 7
COCCN=Cc1cc(Br)cc(Br)c1O | 9 | 2 | 68*
CCCCC(Sc1ccc2nnc(-c3ccccn3)n2n1)C(=O)O (stereo unspecified) | 2 | -7 | -4
Cc1cc(Cl)ccc1NC(=O)c1nc(C)n2c1CCCC2 | -4 | . | 3
Oc1ccccc1C(Nc1ccccn1)c1ccc2cccnc2c1O (stereo unspecified) | 2 | . | 6
CCOC(=O)C1(Cc2cccc(OC)c2)CCN(Cc2ccc(C)s2)CC1 | 4 | . | -3
O=[N+]([O-])c1c[n+]([O-])n(-c2ccc3c(c2)OCCO3)n1 | 2 | -8 | -2
CSC(=S)N/N=C(/c1ccccc1)c1ccccn1 | -1 | 6 | 64*
CC1C(=O)N(c2ccc3c(c2)CCC3)CCN1C(=O)c1cccc(Br)c1 (stereo unspecified) | -2 | -5 | -6
O=C(O)c1csc(CSc2nnc(Cc3ccccc3)n2-c2cccc(C(F)(F)F)c2)n1 | 55* | 0 | 1
CCOc1ccc(-c2cc(-c3nc(-c4ccc(OC)cc4)no3)[nH]n2)cc1 | 3 | -8 | -8
CC(Cn1ccnc1)NC(=O)c1ccccc1N(C)C(=O)c1cccs1 (stereo unspecified) | 5 | . | -2
CCOc1ccccc1CN1CCNC(=O)C1CC(=O)NCc1c(C)nn(CC)c1C (stereo unspecified) | 22 | . | -8
SMILES | NPYLR7 agonist | mcGAS lum | hcGAS inh
COCc1nc(N2CCNC(C)C2)c2cnn(C)c2n1 (stereo unspecified) | 7 | -11 | -6
C=C1C(=O)O[C@@H]2C[C@@]3(C)CCC[C@H](C)C3=C[C@H]12 | -6 | 93* | -4
Oc1cccc2ccc(Nc3ccccn3)nc12 | -14 | 6 | 57*
CCOC(=O)c1ccc(CSc2nc3cc(S(=O)(=O)N4CCOCC4)ccc3n2CC2CCCO2)cc1 (stereo unspecified) | 6 | -4 | -4
CSc1ncccc1C(=O)N1CCN(c2c(Cc3ccccc3)c(C)nc3ncnn23)CC1 | 21 | -4 | 2
CCCNC(=O)CSc1ccc2ccccc2n1 | 0 | . | -1
CCOC(=O)Cc1cc(=O)n2[nH]c(-c3ccc(Br)cc3)cc2n1 | 7 | . | -3
CN(CCc1noc(C2CCCCC2)n1)C(=O)NC12CC3CC(CC(C3)C1)C2 | . | -3 | -7
Cc1cc(O)c(CN2CCN(CCO)CC2)c2c1C(=O)/C(=C/c1cccc(Br)c1)O2 | 25 | 6 | -7
